Data published in ChEMBL document CHEMBL3988442, “University of Dundee, Small-Polar-MMV Screening Library” (2021).
Screen size: about 38,000 compounds; about 1,200 (3.2%) showed an effect of 50% or more. The median lay at about -58%. The sample holds strong results, similar compounds and a random draw of the others, so the mix is not that of the screen.

system: Plasmodium falciparum; experiment: Calibr Malaria Delayed Death Assay SOP; assay type: functional, organism-based; set-up: scale not given: in the data most compounds retested in dose-response had high values; conditions: concentration 4.99e-06 (unit not given; other assays of the set use mol/L)

Row | SMILES | Percent Effect
1 | CCC(NCc1ccccn1)c1ccccc1OCC(=O)NC (configuration not stated) | -34.3%
2 | CO[C@H]1CN(C(=O)OC(C)(C)C)CC1NCc1cc[nH]c1 (some centres not stated) | -107.9%
3 | COc1cc(C)c(-c2ccc(F)c3c2OC(CN)C3)cc1C (configuration not stated) | 83.54%
4 | COc1ccccc1C1(CNc2nnc(C)c(C)c2C#N)CCCC1 | 56.81%
5 | CS(=O)(=O)Nc1nn(Cc2ccc(F)cc2)cc1Br | -19.12%
6 | Cc1ccc(OCCN(C)C2CCOC2=O)cc1 (configuration not stated) | -120.6%
7 | CCc1ncc2c(n1)CN(Cc1nc(-c3cccs3)no1)CC2 | -24.12%
8 | Cc1csc([C@H]2C[C@H]3CN(Cc4cc(C)on4)CC[C@@H]3O2)n1.O=C(O)C(F)(F)F | -119%
9 | O=S(=O)(Cc1cccc(F)c1)NCC(O)Cc1ccccc1 (configuration not stated) | -87.6%
10 | O=C(O)C(F)(F)F.O=C([C@@H]1CCO[C@@H]2CCN(Cc3cccs3)C[C@H]21)N1CCCCO1 | -36.32%
11 | COC(=O)c1ccc2c(-c3ccnc(N[C@@H](C)CO)n3)c[nH]c2c1 | -32.75%
12 | O=S(=O)(Cc1ccc(F)cc1)NCCc1nnc2n1CCC2 | -62.4%
13 | O=c1c(NCc2ccccn2)c(NCC(O)CN2CCOCC2)c1=O (configuration not stated) | -115.3%
14 | O=C(O)C(F)(F)F.O=C(c1ncccn1)N1C[C@H]2CCC[C@@]2(COc2ccccn2)C1 | 12.48%
15 | CCc1ccc(CN2CCC3(CC2)CN(c2cnn(C)c2)C(=O)CO3)o1.O=C(O)C(F)(F)F.O=C(O)C(F)(F)F | -59.96%
16 | CCOCCN1CCN(CC(O)c2ccc(C)c(C)c2)CC1 (configuration not stated) | -16.95%
17 | COc1ccc(Br)c(NC(=O)NCc2cnn(C)c2)c1 | -45%
18 | c1ccc(CCCN2CC(n3cccn3)C2)cc1 | -65.67%
19 | O=C(NCCCN1CCCC1=O)c1nc(-c2ccc3cc[nH]c3c2)no1 | -52.39%
20 | Cc1ccc(CN2CCCn3c(nc(Cn4ccnc4)cc3=O)C2)s1 | -9.733%
21 | O=C(C1CCCCC1)N1CCC(c2n[nH]c3nccnc23)CC1 | -76.32%
22 | CSc1ccc(OCCN2CCNC(=O)CC2)cc1 | -70.99%
23 | Cc1cc(C)c2cc(CNCc3ccc(C)o3)c3nn(C)c(=O)n3c2c1 | 62.16%
24 | Clc1ccc(N2CCN(CCCN3CCCCC3)CC2)nc1 | 68.33%
25 | CS(=O)(=O)N1C[C@H]2CN(CC3CC3)C(=O)[C@H]2C1 | -17.38%
26 | NC(=O)C1CCCN1Cc1nccn1CC(F)(F)F (configuration not stated) | -38.81%

Row | SMILES | Percent Effect
27 | CN(Cc1nnc(C2CCC2)o1)C(C(N)=O)c1cccc(F)c1 (configuration not stated) | -103%
28 | Cc1cc(CN(C)c2nc(-c3ccccn3)nc3c2CCNCC3)n[nH]1 | 68.42%
29 | O=C(Nc1cn[nH]c1)N1CCCCCC1c1ccncc1 (configuration not stated) | -103.8%
30 | CCn1c(N)nc2cc(C(=O)NCCc3ccccc3F)cnc21 | -271.4%
31 | Cc1cc(C)c2nc(CN3CC[C@@H](O)C3)cc(O)c2c1 | -11.32%
32 | CCOCC1CN(C(=O)N2CCCC2)Cc2cnn(CC)c21 (configuration not stated) | -92.45%
33 | Cc1ncc2c(n1)CN(Cc1nc(-c3ccco3)oc1C)CC2 | -128.1%
34 | N#CCCN(Cc1ccccn1)C(=O)c1cccc(CN2CCCC2)c1 | -57.26%
35 | CS(=O)(=O)NC1CCCN(Cc2ccc(OCc3ccccn3)cc2)C1 (configuration not stated) | -34.46%
36 | Cc1oncc1C(=O)N1CCC2(CCN(Cc3cccnc3)C2=O)C1.O=C(O)C(F)(F)F (configuration not stated) | -151.7%
37 | Fc1ccc2[nH]c(C3CCCN3Cc3c[nH]cn3)nc2c1 (configuration not stated) | 80.29%
38 | CCC(CO)NCc1ccc(-c2ccc(Br)cc2)o1.Cl (configuration not stated) | 45.11%
39 | O=C(NC(CN1CCCC1)c1ccccc1)c1c(O)cc(F)cc1F (configuration not stated) | -93.48%
40 | O=C(NCCc1nccs1)N1CCC(n2cccc2)CC1 | -128.4%
41 | Cc1ccc(C(=O)N2CCC3(CCC(=O)N(CC(C)O)C3)CC2)c(O)c1 (configuration not stated) | -27.05%
42 | COc1ccc(CNC(C)c2cccc(Br)c2)c(OC)c1OC.Cl (configuration not stated) | 66.18%
43 | CS(=O)(=O)C1(C(=O)NC2CCc3nccn3C2)CCCC1 (configuration not stated) | -116.8%
44 | Cc1ccc(CN(C)C(=O)CCNS(=O)(=O)c2cccnc2)cc1 | 36.55%
45 | CC(C)NC(=O)NC[C@H]1C[C@@H]2CCN1C[C@@H]2CN(C)c1ccccc1 | -39.27%
46 | COCCN(c1cc(C)nc2nc(C(F)(F)F)nn12)C1CCCC1 | -69.88%
47 | CC(C)c1ccc(CN2CCC3(CCCN(c4nncs4)C3)C2)cc1.O=C(O)C(F)(F)F (configuration not stated) | 73.03%
48 | CN1CCC2(CC1)CC(NC(=O)c1csnn1)c1ccccc1O2.O=C(O)C(F)(F)F (configuration not stated) | -14.05%
49 | CC(C)CC(NCc1ccsc1)c1ccccn1 (configuration not stated) | 58.77%
50 | CCn1nccc1CNc1nc(N)nc2c1nc(C)n2C | -33.19%
51 | FC(F)(F)C1CCCn2c(CNCc3ccco3)nnc21 (configuration not stated) | -67.88%
52 | c1ccc2c(c1)CCN(c1nc(-c3ccncc3)nc3c1CCNC3)C2 | 59.82%
